Wnt act – activates Wnt/beta-catenin signaling in a reporter cell assay; activator, plate reader; activation, % at 9.35 µM; hit rate 1.2% among 300,000; AID 743398; in the data active = activation above about 30%, passing the limit was not always enough; inconclusive = no clear call, values can overlap the other calls;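 note: 0% = neutral control wells and 100% = positive control wells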
esBAF inh – SWI/SNF esBAF complex inhibition; mouse ES cells, Bmi1-luciferase knock-in reporter, 24 h; 100% = twice the neutral-well signal; reporter increase, % at 12.5 µM; hit rate 2% among 350,000; in the data active = activation above about 40%; inconclusive = no clear call, values can overlap the other calls;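 note: 0% = median of the plate's neutral control wells and 100% = double that signal; a rise in the Bmi1 reporter signal indicates esBAF inhibition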
MITF TRPM1 inh – reduces MITF-dependent TRPM1 promoter luciferase signal; SK-MEL-5 TRPM1 promoter luciferase, 24 h; inhibition, % at 12.5 µM; hit rate 0.83% among 330,000; AID 488899;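 active = mean inhibition across replicates of 60% or more, whatever share of single replicates reaches that level; inconclusive = some that reach 60%, reason not given; inactive = mean inhibition across replicates below 60%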
PAX8 inh HTS – lowers PAX8-driven luciferase in RMG-I cells | RMG-I TPO-luciferase reporter, SteadyGlo, 24 h | inhibition, % at 12.6 µM | hit rate 1.2% among 360,000 | AID 652154;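 active = mean replicate inhibition at least 60% with every replicate also reaching 60%; inconclusive = only one of the two criteria is met; inactive = mean below 60% and not all replicates reaching 60%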;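 note: luciferase light reporting Pax8 driven TPO promoter activity; plate controls were median of neutral control wells for no effect and mitoxantrone controls for full effect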
EWS-Fli block – blocks EWS/Fli oncoprotein-driven transcription. A673 NR0B1-luciferase reporter, viability-normalised. inhibition, % at 12.6 µM. hit rate 0.67% among 350,000;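 active = mean inhibition of at least 50% after viability correction, with every replicate also passing that limit; inconclusive = mean reaches 50% but only one of two replicates passes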;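 note: firefly luciferase signal divided by Alamar Blue viability fluorescence both relative to DMSO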
MITF TRPM1 HTS – MITF TRPM1 promoter activation in melanoma cells. SK-MEL-5 TRPM1-promoter luciferase, 24 h; % of positive control, neutral wells = 0. activation, % at 12.5 µM. hit rate 0.75% among 300,000. AID 588334;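 active = mean activation of at least 80% with every replicate also reaching 80%; inconclusive = mean reaches 80% but some replicate falls short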;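 note: 0% = neutral control wells and 100% = parthenolide positive control wells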
Starred values were filed as active, the others as inactive; ! = not active in a repeat. Sampled rows, rich in hits. Any-hit rate of the full collection: about 4%.

`O=c1onc(-c2ccccc2)c2ccccc12` gave Wnt act 0, MITF TRPM1 inh -1, PAX8 inh HTS -1 and EWS-Fli block 0.
Screening COc1ccc(CN(C)C[C@H]2Oc3ccc(NC(=O)Nc4ccc5c(c4)OCO5)cc3CC(=O)N([C@H](C)CO)C[C@H]2C)cc1 returned esBAF inh 4, PAX8 inh HTS 103* and EWS-Fli block -15.
Cc1nn(CCOc2ccccc2)c(=O)n1-c1ccc(Cl)cc1 was read as Wnt act 3, esBAF inh 39, MITF TRPM1 inh -13, PAX8 inh HTS -43, EWS-Fli block -58 and MITF TRPM1 HTS 19.
Screening CNC(C)C#Cc1c(-c2cc(OC)c(OC)c(OC)c2)noc1C (stereo not drawn) returned Wnt act -3, esBAF inh -2, MITF TRPM1 inh 17, PAX8 inh HTS 0, EWS-Fli block 7 and MITF TRPM1 HTS -15.
Screening CCNC(=S)Nc1cc2oc3ccccc3c2cc1OC returned Wnt act 2, esBAF inh 45*, MITF TRPM1 inh 1, PAX8 inh HTS -35 and MITF TRPM1 HTS 0.
For CC(C)(CNC(=O)c1cccc(S(=O)(=O)N2CCCCC2)c1)N1CCOCC1 the results were Wnt act 119*, esBAF inh 14, PAX8 inh HTS 8 and EWS-Fli block 6.
For CN(C)c1ccc(C=c2c3ccccc3n3c2c2ccccc2[n+]3C)cc1 the results were Wnt act -19, MITF TRPM1 inh -12, PAX8 inh HTS 88*, EWS-Fli block 8 and MITF TRPM1 HTS 9.
`O=C(C#Cc1ccccc1)Nc1ccc(F)cc1` gave Wnt act 8, esBAF inh 49*, MITF TRPM1 inh -53, PAX8 inh HTS -56 and EWS-Fli block -60.
`Cc1cc(C)n(CC(=O)N/N=C/c2cc(Br)cc([N+](=O)[O-])c2O)n1` gave Wnt act -2, MITF TRPM1 inh -7, PAX8 inh HTS 7, EWS-Fli block 9 and MITF TRPM1 HTS 8.
`COc1cccc(C(=O)Nc2ccc3c(c2)C(=O)N(C)[C@H]2CC[C@H](CC(=O)NCC4CC4)O[C@@H]2CO3)c1` gave esBAF inh 1, PAX8 inh HTS -3 and EWS-Fli block -2.
Screening N#C[C@H]1[C@H](c2ccccc2-c2ccccc2)[C@@H](CO)N1C(=O)Cc1ccncc1 returned EWS-Fli block -4.
Screening COc1ccccc1OCCSc1nc2ccccc2c(=O)[nH]1 returned Wnt act 44*, esBAF inh 64*, MITF TRPM1 inh -55 and MITF TRPM1 HTS 52.
`Clc1nc2ccccc2cc1/C=N/Nc1nc2ccccc2[nH]1` gave Wnt act 63*, MITF TRPM1 inh -18, PAX8 inh HTS -75, EWS-Fli block -12 and MITF TRPM1 HTS 9.
CCOC(=O)c1c(C)oc2c1c1c(c3ccccc32)OCN(Cc2cccnc2)C1 was read as esBAF inh 74*, MITF TRPM1 inh -23 and MITF TRPM1 HTS 27.
For COc1ccc(-c2csc(N(Cc3ccco3)C(=O)c3cccs3)n2)cc1 the results were Wnt act 41*, esBAF inh 22, MITF TRPM1 inh 0, PAX8 inh HTS -20, EWS-Fli block -37 and MITF TRPM1 HTS -3.
For COc1cccc(-c2ccc3c(c2)[C@@H]2[C@@H](CCN2S(=O)(=O)C2=NC(C)C=N2)[C@H](CO)N3C)c1 (stereo partly drawn) the results were esBAF inh 6, PAX8 inh HTS 21 and EWS-Fli block 7.
For C[C@@H]1CN([C@@H](C)CO)C(=O)c2cc(NC(=O)Cn3cnnn3)ccc2O[C@@H]1CN(C)S(=O)(=O)c1ccc(Cl)cc1 the results were esBAF inh 2 and EWS-Fli block -3.
`Cc1ccc(S(=O)(=O)N(C)C[C@H]2OCc3cnnn3CCCC(=O)N([C@@H](C)CO)C[C@H]2C)cc1` gave Wnt act -3, esBAF inh -1, PAX8 inh HTS 62*! and EWS-Fli block 5.
Screening Cc1ccc(-c2nc3ccsc3c(=O)o2)cc1 returned Wnt act 50*, MITF TRPM1 inh 9, PAX8 inh HTS -107 and MITF TRPM1 HTS -6.
O=C(c1ccc2nc(N3CCOCC3)sc2c1)N1CCCC1 was read as Wnt act -5, esBAF inh 13, MITF TRPM1 inh 2, PAX8 inh HTS -8, EWS-Fli block -13 and MITF TRPM1 HTS -1.
`COc1ccc(C(=O)Nc2ccc3c(c2)OCCO3)cc1` gave esBAF inh -27, MITF TRPM1 inh 14 and MITF TRPM1 HTS -12.
For O=C(OCCc1ccccc1)c1cc(O)c(O)c(O)c1 the results were Wnt act 51*, esBAF inh -9, MITF TRPM1 inh -47, PAX8 inh HTS -108, EWS-Fli block 4 and MITF TRPM1 HTS 42.
COc1ccc(S(=O)(=O)Nc2ccc3c(c2)CC(=O)N([C@H](C)CO)C[C@H](C)[C@@H](CN(C)Cc2ccc(Cl)c(Cl)c2)O3)cc1 was read as esBAF inh 17, PAX8 inh HTS 75* and EWS-Fli block 0.
Cc1cc(C(=O)CN2C(=O)NC3(CCCCC3C)C2=O)c(C)n1Cc1cccs1 (stereo not drawn) was read as Wnt act 65*, MITF TRPM1 inh -98, PAX8 inh HTS -117 and MITF TRPM1 HTS 92*.
`C[C@H](CO)N1C[C@H](C)[C@H](CN(C)CC2CC2)Oc2cc(C#Cc3ccc(F)cc3)ccc2S1(=O)=O` gave esBAF inh -2 and EWS-Fli block 12.
C[C@@H]1CCCCO[C@H](CN(C)S(=O)(=O)c2ccc(F)cc2)[C@H](C)CN([C@H](C)CO)C(=O)c2cc(NS(=O)(=O)c3ccc(Cl)cc3)ccc2O1 was read as esBAF inh 1, PAX8 inh HTS 45 and EWS-Fli block 6.
For CN(C)c1ccc2nc3ccc(=[N+](C)C)cc-3sc2c1 the results were Wnt act 26, MITF TRPM1 inh 73*, PAX8 inh HTS -71, EWS-Fli block -114 and MITF TRPM1 HTS -73.
`Cc1noc(C)c1S(=O)(=O)Nc1ccc2c(c1)C(=O)N([C@@H](C)CO)C[C@H](C)[C@H](CN(C)S(=O)(=O)c1c(C)noc1C)OCCCC[C@@H](C)O2` gave esBAF inh 0, PAX8 inh HTS 11 and EWS-Fli block 5.
Screening CC(NC(=O)c1cc(COc2cccc(C(F)(F)F)c2)on1)c1nccs1 (stereo not drawn) returned Wnt act 13, esBAF inh 61*, MITF TRPM1 inh -63, EWS-Fli block -96 and MITF TRPM1 HTS 66.
COc1cc(CNc2ncnc3c2ncn3[C@H]2CN(Cc3ccc(-c4ccccc4)cc3)C[C@@H](CO)O2)cc(OC)c1OC was read as esBAF inh -5, PAX8 inh HTS 94* and EWS-Fli block 35.
For CCOC(=O)c1sc(=NC(=O)c2cccc(OC)c2)n(C)c1C the results were Wnt act 33*, esBAF inh inconclusive, MITF TRPM1 inh -80 and MITF TRPM1 HTS inconclusive.
O=C(CN1CCN(c2ncc(C(F)(F)F)cc2Cl)CC1)N1CCN(c2ncc(C(F)(F)F)cc2Cl)CC1 was read as MITF TRPM1 inh 2 and MITF TRPM1 HTS -3.
O=C(NCc1ccccn1)Nc1cccc(NC(=O)NCc2ccccn2)c1 was read as Wnt act 12, esBAF inh 21, MITF TRPM1 inh -53, PAX8 inh HTS -105 and MITF TRPM1 HTS 54.
